# Assay results reported in the supplement of paper PMC9135407.
# Where “and” joins values, the source holds several entries; their conditions need not be identical. Identical values can stand only once. Counter-ions that a name gives are not always drawn. The campaign covered roughly 5,800 compounds. About 620 (11%) showed activity. The sample as a whole holds a higher share of actives than the screen did. A number with no mark means an inactive call.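 How the source made its calls: active = score above a cut-off or among the top three wells of a plate; in these data no inactive exceeds 0.85.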
# Test system: primary human hepatic stellate cells (donor 1)
# Test: scaled lipid accumulation score (0 = DMSO-like, 1 = nortriptyline-like); higher = stronger HSC inactivation (lipid re-accumulation), active = hit call of the paper
# Conditions: 48 h
# [1] = library stock concentration: 3.33 mM
# [2] = library stock concentration: 10 mM
# [3] = library stock concentration: 80 uM
# [4] = library stock concentration: 400 uM
# [5] = library stock concentration: 2 mM
# [6] = library stock concentration: 1 mM
structure (smiles),measurement,setting,value
c1ccc(Cn2c(-c3ccc(OCC(C4CCNCC4)n4c(-c5ccccc5)nc5ccccc54)cc3)nc3ccccc32)cc1 (centres undefined) [Deltarasin],scaled lipid accumulation score,[1],0.766
same,scaled lipid accumulation score,[2],0.104
O=c1[nH]c(=S)[nH]c(-c2ccccc2)c1Cc1c(O)ccc2ccccc12 [Cambinol],scaled lipid accumulation score,[2],0.124
CC(C)CC(=O)Nc1n[nH]c2c1CN(C(=O)C1CCN(C)CC1)C2(C)C,scaled lipid accumulation score,[3],≤ 0
same,scaled lipid accumulation score,[4],0.21
same,scaled lipid accumulation score,[5],0.029
same,scaled lipid accumulation score,[1],0.199
same,scaled lipid accumulation score,[2],≤ 0 and 0.015
Cc1nc(Nc2n[nH]c3c2CN(C(=O)N[C@H](CN(C)C)c2ccccc2)C3(C)C)c2sccc2n1 [listing 1 of 2 here],scaled lipid accumulation score,[2],0.887 (active)
Cc1nc(Nc2n[nH]c3c2CN(C(=O)N[C@H](CN(C)C)c2ccccc2)C3(C)C)c2sccc2n1 [listing 2 of 2 here],scaled lipid accumulation score,[3],≤ -0.016
same,scaled lipid accumulation score,[4],0.092
same,scaled lipid accumulation score,[5],0.522
same,scaled lipid accumulation score,[1],≤ -0.009
same,scaled lipid accumulation score,[2],0.594
Cc1nn(C)c(COc2ccc(N3CCN(S(=O)(=O)N(C)C)CC3)cc2)c1-c1cccc2c(CCCOc3cccc4ccccc34)c(C(=O)O)n(CCN3CCOCC3)c12,scaled lipid accumulation score,[3],≤ -0.001
same,scaled lipid accumulation score,[4],≤ -0.001
same,scaled lipid accumulation score,[5],≤ -0.001
same,scaled lipid accumulation score,[2],≤ -0.001
CCCCCCCCCCCCCCCCCCN(CCCCCCCCCCCCCCCCCC)CCCN(CCO)CCO [Avridine],scaled lipid accumulation score,[2],≤ 0
N[C@@H](Cn1ccc(=O)c(O)c1)C(=O)O [L-Mimosine from Koa hoale seeds],scaled lipid accumulation score,[2],≤ 0
c1cc(OCCN2CCCCC2)cc(-c2n[nH]c3ccc(-c4nnc[nH]4)cc23)c1,scaled lipid accumulation score,[3],≤ -0.016
same,scaled lipid accumulation score,[4],≤ -0.016 and ≤ -0.005
same,scaled lipid accumulation score,[5],≤ -0.016 and 0.022
O=C(c1ccc(OCCN2CCCCC2)cc1)c1c(-c2ccc(O)cc2)sc2cc(O)ccc12,scaled lipid accumulation score,[2],0.798
c1ccc(-c2nn3c(c2-c2ccnc4cc(OCCN5CCOCC5)ccc24)CCC3)nc1,scaled lipid accumulation score,[3],≤ -0.001
same,scaled lipid accumulation score,[4],≤ -0.001
same,scaled lipid accumulation score,[5],≤ -0.001
same,scaled lipid accumulation score,[2],≤ -0.001
c1cc(OCCN2CCCCC2)cc(-c2n[nH]c3ccc(-c4ncn[nH]4)cc23)c1,scaled lipid accumulation score,[2],1.72 (active)
O=C(OCCN1CCCCC1)c1c[nH]c2ccccc12,scaled lipid accumulation score,[2],0.289
O=C(c1ccc(OCCN2CCCCC2)cc1)c1c(-c2ccc(O)cc2)sc2cc(O)ccc12 [Raloxifene HCl],scaled lipid accumulation score,[1],≤ 0
same,scaled lipid accumulation score,[2],0.575
O=C(c1ccc(OCCN2CCCCC2)cc1)c1c(-c2ccc(O)cc2)sc2cc(O)ccc12 [Raloxifene hydrochloride],scaled lipid accumulation score,,0.032
same,scaled lipid accumulation score,[2],0.661 and 0.376
Cl.c1cc(OCCN2CCCCC2)cc(-c2n[nH]c3ccc(-c4nc[nH]n4)cc23)c1,scaled lipid accumulation score,[2],1.28 (active)
CCCCC[C@H](O)/C=C/C1=C(C/C=C\CCCC(=O)O)C(=O)CC1 [Prostaglandin B2],scaled lipid accumulation score,[6],≤ 0 and ≤ -0.021
CC(=N)NCCCC[C@H](N)C(=O)O [L-NIL hydrochloride],scaled lipid accumulation score,[2],0.025
CCCCCCCCCCCC(=O)c1nc2ncccc2o1,scaled lipid accumulation score,[6],≤ 0
CCCCC/C=C\C/C=C\CCCCCCCC(=O)NCC(=O)O [N-linoleoylglycine],scaled lipid accumulation score,[6],≤ -0.021
CCCCC(CC)COc1ccc(-c2nc(-c3ccc(OC)cc3)nc(-c3ccc(OCC(CC)CCCC)cc3O)n2)c(O)c1 (centres undefined),scaled lipid accumulation score,[2],≤ 0
"CCCCCC=CCC=CCCCCCCCCCC(=O)O [11(Z),14(Z)-Eicosadienoic Acid]",scaled lipid accumulation score,[6],≤ 0
Cc1cccc(Nc2nc(-c3ccncc3)cs2)c1 [listing 1 of 2 here],scaled lipid accumulation score,[6],≤ 0
Cc1cccc(Nc2nc(-c3ccncc3)cs2)c1 [listing 2 of 2 here],scaled lipid accumulation score,[1],0.881 (active)
same,scaled lipid accumulation score,[2],1.24 (active)
Oc1ccc(Nc2nc(-c3ccc(Cl)cc3)cs2)cc1,scaled lipid accumulation score,[3],≤ -0.001
same,scaled lipid accumulation score,[4],≤ -0.001
same,scaled lipid accumulation score,[5],≤ -0.001
same,scaled lipid accumulation score,[1],≤ -0.009
same,scaled lipid accumulation score,[2],0.141 and 0.011
Oc1ccc(Nc2nc(-c3ccc(Cl)cc3)cs2)cc1 [Sphingosine Kinase Inhibitor 2],scaled lipid accumulation score,[6],0.058
C[C@H]1Oc2cc(cnc2N)-c2c(nn(C)c2C#N)CN(C)C(=O)c2ccc(F)cc21,scaled lipid accumulation score,[3],≤ 0
same,scaled lipid accumulation score,[4],≤ 0
same,scaled lipid accumulation score,[5],0.031
same,scaled lipid accumulation score,[2],≤ 0
C[C@H]1COc2c(C3(N)CC3)c(F)cc3c(=O)c(C(=O)O)cn1c23 [Pazufloxacin],scaled lipid accumulation score,library stock concentration: 6.3 mM,≤ 0
C[C@H]1COc2c(C3(N)CC3)c(F)cc3c(=O)c(C(=O)O)cn1c23,scaled lipid accumulation score,[2],0.025 and ≤ 0
Clc1ccccc1C(c1ccccc1)(c1ccccc1)n1ccnc1 [Clotrimazole],scaled lipid accumulation score,,≤ 0
same,scaled lipid accumulation score,[1],≤ 0
same,scaled lipid accumulation score,library stock concentration: 5.8 mM,≤ -0.001
same,scaled lipid accumulation score,[2],≤ 0
N=C(N)NC(=O)c1nc(Cl)c(N)nc1N [Amiloride],scaled lipid accumulation score,library stock concentration: 8.7 mM,≤ -0.006
N=C(N)NC(=O)c1nc(Cl)c(N)nc1N [Amiloride HCl],scaled lipid accumulation score,[1],≤ 0
same,scaled lipid accumulation score,[2],≤ 0
N=C(N)NC(=N)Nc1ccccc1 [1-Phenylbiguanide hydrochloride],scaled lipid accumulation score,[2],≤ 0
CC(=O)Nc1ccccc1 [Acetanilide],scaled lipid accumulation score,[1],≤ 0
same,scaled lipid accumulation score,[2],≤ 0 and 0.04
CS(=O)(=O)O.N=C(NC(=O)c1nc(Cl)c(N)nc1N)Nc1ccccc1 [Phenamil methanesulfonate],scaled lipid accumulation score,[2],1.15 (active)
N=C(NC(=O)c1nc(Cl)c(N)nc1N)Nc1ccccc1 [Phenamil],scaled lipid accumulation score,library stock concentration: 16.4 mM,1.07 (active)
N=C(N)NC(=O)c1nc(Cl)c(N)nc1N [Amiloride hydrochloride],scaled lipid accumulation score,library stock concentration: 7.5 mM,≤ -0.001
same,scaled lipid accumulation score,[2],≤ 0
N=C(N)NC(=O)c1nc(Cl)c(N)nc1N [Amiloride hydrochloride dihydrate],scaled lipid accumulation score,,≤ 0
N=C(N)NC(=O)c1nc(Cl)c(N)nc1N,scaled lipid accumulation score,library stock concentration: 18.8 mM,≤ -0.021
CCCCCCCCCCCCCCCC(=O)NCCc1ccc(O)c(O)c1 [N-Palmitoyl Dopamine],scaled lipid accumulation score,[6],≤ 0
CC[C@]1(O)C[C@@H]2CN(CCc3c([nH]c4ccccc34)[C@@](C(=O)OC)(c3cc4c(cc3OC)N(C)[C@H]3[C@@](O)(C(=O)OC)[C@H](OC(C)=O)[C@]5(CC)C=CCN6CC[C@]43[C@@H]65)C2)C1 [Vinblastine],scaled lipid accumulation score,[1],0.782
CC[C@]1(O)C[C@@H]2CN(CCc3c([nH]c4ccccc34)[C@@](C(=O)OC)(c3cc4c(cc3OC)N(C)[C@@H]3C45CCN4CC=C[C@](CC)([C@H]45)[C@H](OC(C)=O)[C@]3(O)C(=O)OC)C2)C1 (some centres undefined) [Vinblastine],scaled lipid accumulation score,[2],0.956 (active)
CCCCC[C@@H](O)/C=C/[C@H]1[C@H](C/C=C\CCCC(=O)O)C(=O)C[C@@H]1O [ent-Prostaglandin E2],scaled lipid accumulation score,[6],≤ 0
CC(C)=CC[C@@H](O)C1=CC(=O)c2c(O)ccc(O)c2C1=O [Shikonin],scaled lipid accumulation score,library stock concentration: 6.9 mM,0.554
same,scaled lipid accumulation score,library stock concentration: 17.3 mM,≤ -0.012
CCCCC[C@H](O)/C=C/[C@H]1[C@H](O)CC(=O)[C@@H]1C/C=C\CCCC(=O)NCCO [Prostaglandin E2 Ethanolamide],scaled lipid accumulation score,[6],≤ 0
CC(C1=C(CCN(C)C)Cc2ccccc21)c1ccccn1 (stereo in doubt) [(S)-(+)-Dimethindene maleate],scaled lipid accumulation score,[2],0.162
CCCCCC(O)/C=C/C=O (centres undefined) [4-hydroxy Nonenal],scaled lipid accumulation score,[6],≤ 0
CNC(=O)c1ccccc1Sc1ccc2c(/C=C/c3ccccn3)n[nH]c2c1 [Axitinib],scaled lipid accumulation score,[3],≤ -0.001
same,scaled lipid accumulation score,[4],≤ -0.001
same,scaled lipid accumulation score,[5],≤ -0.001
same,scaled lipid accumulation score,[1],≤ 0
same,scaled lipid accumulation score,[2],≤ 0 and ≤ -0.001
Cc1cc(C(=O)Nc2cc(Nc3ccc4c(/C=C/c5ccccn5)n[nH]c4c3)ccc2F)n(C)n1 [listing 1 of 2 here],scaled lipid accumulation score,[4],0.035
same,scaled lipid accumulation score,[5],0.724
CNC(=O)c1ccccc1Sc1ccc2c(/C=C/c3ccccn3)n[nH]c2c1,scaled lipid accumulation score,[4],0.07
same,scaled lipid accumulation score,[5],≤ -0.005
same,scaled lipid accumulation score,[2],0.024
Cc1cc(C(=O)Nc2cc(Nc3ccc4c(/C=C/c5ccccn5)n[nH]c4c3)ccc2F)n(C)n1 [listing 2 of 2 here],scaled lipid accumulation score,[2],1.61 (active)
CCCCC[C@H](O)CC[C@@H]1[C@H]2Cc3cccc(OCC(=O)O)c3C[C@H]2C[C@H]1O [Treprostinil],scaled lipid accumulation score,[6],0.05
CCCC(=O)[O-].[Na+] [Sodium Butyrate],scaled lipid accumulation score,[6],≤ 0
CCCCCCCCCCOCCC(=O)O [4-Oxatetradecanoic acid],scaled lipid accumulation score,[6],0.156
C1=N/C2=N/c3ccc(OCCN4CCCC4)c(c3)COC/C=C/COCc3cccc(c3)C(=C1)N2 [Pacritinib],scaled lipid accumulation score,[3],0.184
same,scaled lipid accumulation score,[4],0.686
same,scaled lipid accumulation score,[5],0.473
C1=CCOCc2cc(ccc2OCCN2CCCC2)Nc2nccc(n2)-c2cccc(c2)COC1 [Pacritinib],scaled lipid accumulation score,[2],0.932 (active)
C1=N/C2=N/c3ccc(OCCN4CCCC4)c(c3)COC/C=C/COCc3cccc(c3)C(=C1)N2 [Pacritinib (SB1518)],scaled lipid accumulation score,[1],0.536
same,scaled lipid accumulation score,[2],0.41
Cn1c(N2CCCCS2(=O)=O)nc(C(=O)NCc2ccc(F)cc2)c(O)c1=O,scaled lipid accumulation score,[1],0.024
same,scaled lipid accumulation score,[2],≤ 0
NCCNc1ncc(C(N)=O)c(Nc2cccc(C(F)(F)F)c2)n1 [Syk Inhibitor II],scaled lipid accumulation score,[1],0.589
